Experimental data as given in PubChem BioAssay (EPA / NIEHS).
Active and inactive are the calls of the source. Rule for the calls: active = hit-call score of the fitted dose curve at least 0.9, where 1 is the maximum; inactive = score below 0.9.

Key:
Details in all cases: mRNA level, 48 h; actives raise or lower the signal
[1] = read-out: CFLAR gene, CFLAR (gene 8837); experiment: LTEA_HepaRG_CFLAR: Life Technologies and Expression Analysis (LTEA) Assay for CFLAR gene using HepaRG (AID 2283455)
In short: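 HepaRG cells were plated for 48 h, switched to serum-free induction medium, then exposed in duplicate for 48 h to 8 concentrations (top 100 uM, half-log steps, 0.5% DMSO). CFLAR mRNA was measured by qRT-PCR, normalized to ACTB, GAPDH and POLR2A.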

[2] = read-out: Forkhead box O1 (FOXO1), FOXO1 (gene 2308); experiment: LTEA_HepaRG_FOXO1: Life Technologies and Expression Analysis (LTEA) Assay for Forkhead box O1 (FOXO1) using HepaRG (AID 2283456)
In short: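 Differentiated human HepaRG cells in serum-free induction medium were exposed in duplicate for 48 h to eight half-log concentrations (top 100 uM, 0.5% DMSO). FOXO1 mRNA was measured by TaqMan qRT-PCR, normalised to ACTB, GAPDH and POLR2A, and fitted bidirectionally against DMSO.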

[3] = read-out: growth arrest and DNA damage 45 (GADD45A), GADD45A (gene 1647); experiment: LTEA_HepaRG_GADD45A: Life Technologies and Expression Analysis (LTEA) Assay for growth arrest and DNA damage 45 (GADD45A) using HepaRG (AID 2283458)
In short: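 Differentiated HepaRG cells were exposed in duplicate for 48 h in serum-free induction medium to 8-point half-log concentrations up to 100 uM in 0.5% DMSO. GADD45A mRNA was measured by TaqMan qRT-PCR, normalized to ACTB, GAPDH and POLR2A, with bidirectional fitting versus DMSO.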

[4] = read-out: Forkhead box O3 (FOXO3), FOXO3 (gene 2309); experiment: LTEA_HepaRG_FOXO3: Life Technologies and Expression Analysis (LTEA) Assay for Forkhead box O3 (FOXO3) using HepaRG (AID 2283459)
In short: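 Differentiated human HepaRG cells in serum-free induction medium were exposed in duplicate for 48 h to eight half-log concentrations up to 100 uM in 0.5% DMSO. FOXO3 mRNA was quantified by qRT-PCR, normalized to ACTB, GAPDH and POLR2A, with bidirectional fitting versus DMSO.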

[5] = read-out: ABC Transporter (ABCB1), ABCB1 (gene 5243); experiment: LTEA_HepaRG_ABCB1: Life Technologies and Expression Analysis (LTEA) Assay for ABC Transporter (ABCB1) using HepaRG (AID 2283460)
In short: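 Differentiated human HepaRG cells, plated 48 h then switched to serum-free induction medium, were exposed in duplicate to eight half-log concentrations up to 100 uM in 0.5% DMSO for 48 h. ABCB1 mRNA was measured by TaqMan qRT-PCR, normalized to ACTB/GAPDH/POLR2A.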

[6] = read-out: growth arrest and DNA damage 45 (GADD45B), GADD45B (gene 4616); experiment: LTEA_HepaRG_GADD45B: Life Technologies and Expression Analysis (LTEA) Assay for growth arrest and DNA damage 45 (GADD45B) using HepaRG (AID 2283461)
In short: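 Values are bidirectional concentration-response fits against 0.5% DMSO controls. Underlying data: qRT-PCR mRNA levels in human HepaRG liver cells treated 48 h in serum-free induction medium, eight concentrations topping at 100 uM.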

[7] = read-out: ABC Transporter (ABCC3), ABCC3 (gene 8714); experiment: LTEA_HepaRG_ABCC3: Life Technologies and Expression Analysis (LTEA) Assay for ABC Transporter (ABCC3) using HepaRG (AID 2283462)
In short: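 Differentiated HepaRG liver cells receive test chemicals at eight concentrations (max 100 uM) for 48 h. Expression of ABCC3 is quantified by qRT-PCR against ACTB, GAPDH and POLR2A, and activity is fitted in both directions against the DMSO control.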

[8] = read-out: ABC Transporter (ABCB11), ABCB11 (gene 8647); experiment: LTEA_HepaRG_ABCB11: Life Technologies and Expression Analysis (LTEA) Assay for ABC Transporter (ABCB11) using HepaRG (AID 2283463)
In short: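 Differentiated human HepaRG cells were exposed for 48 h in serum-free induction medium to eight half-log concentrations up to 100 uM in 0.5% DMSO. ABCB11 mRNA was quantified by qRT-PCR, normalized to ACTB, GAPDH and POLR2A, and fitted bidirectionally versus DMSO.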

[9] = read-out: ABC Transporter (ABCC2), ABCC2 (gene 1244); experiment: LTEA_HepaRG_ABCC2: Life Technologies and Expression Analysis (LTEA) Assay for ABC Transporter (ABCC2) using HepaRG (AID 2283464)
In short: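 Gene expression of ABCC2 was determined by qRT-PCR in HepaRG cells exposed 48 h to chemicals (highest 100 uM, half-log dilutions). Activity was fitted in both directions relative to 0.5% DMSO vehicle.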

[10] = read-out: Broad substrate specificity ATP-binding cassette transporter ABCG2 (Homo sapiens) (UniProt Q9UNQ0); experiment: LTEA_HepaRG_ABCG2: Life Technologies and Expression Analysis (LTEA) Assay for ABC Transporter (ABCG2) using HepaRG (AID 2283465)
In short: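 Differentiated HepaRG cells in serum-free induction medium were exposed for 48 h, in duplicate, to eight half-log concentrations up to 100 uM in 0.5% DMSO. ABCG2 mRNA was measured by TaqMan qRT-PCR, normalized to ACTB, GAPDH and POLR2A, and fitted bidirectionally versus DMSO.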

[11] = read-out: ATP-citrate lyase (ACLY), ACLY (gene 47); experiment: LTEA_HepaRG_ACLY: Life Technologies and Expression Analysis (LTEA) Assay for ATP-citrate lyase (ACLY) using HepaRG (AID 2283466)
In short: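 Differentiated human HepaRG cells in serum-free induction medium exposed 48 h, in duplicate, to eight half-log concentrations from 100 uM top in 0.5% DMSO; ACLY mRNA measured by qRT-PCR, normalized to ACTB, GAPDH, POLR2A, fitted bidirectionally versus DMSO.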

[12] = read-out: Peroxisomal acyl-coenzyme A oxidase 1 (ACOX1) gene, ACOX1 (gene 51); experiment: LTEA_HepaRG_ACOX1: Life Technologies and Expression Analysis (LTEA) Assay for Peroxisomal acyl-coenzyme A oxidase 1 (ACOX1) gene using HepaRG (AID 2283467)
In short: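 Differentiated human HepaRG cells were exposed in duplicate for 48 h in serum-free induction medium to eight half-log concentrations up to 100 uM in 0.5% DMSO. ACOX1 mRNA was then quantified by TaqMan qRT-PCR, normalized to ACTB, GAPDH and POLR2A.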

[13] = read-out: Bcl-2 (BAD) gene, BAD (gene 572); experiment: LTEA_HepaRG_BAD: Life Technologies and Expression Analysis (LTEA) Assay for Bcl-2 (BAD) gene using HepaRG (AID 2283469)
In short: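 Differentiated human HepaRG cells in serum-free induction medium were exposed in duplicate for 48 h to eight concentrations (top 100 uM, half-log steps, 0.5% DMSO). BAD mRNA was quantified by qRT-PCR normalised to ACTB, GAPDH and POLR2A, with bidirectional fitting versus DMSO.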

[14] = read-out: Bcl-2 (BAX) gene, BAX (gene 581); experiment: LTEA_HepaRG_BAX: Life Technologies and Expression Analysis (LTEA) Assay for Bcl-2 (BAX) gene using HepaRG (AID 2283470)
In short: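 Differentiated human HepaRG cells, plated 48 h then switched to serum-free induction medium, were exposed 48 h to 8 half-log concentrations up to 100 uM in 0.5% DMSO; BAX mRNA measured by qRT-PCR, normalized to ACTB, GAPDH, POLR2A.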

[15] = read-out: adenosine kinase (ADK) gene, ADK (gene 132); experiment: LTEA_HepaRG_ADK: Life Technologies and Expression Analysis (LTEA) Assay for adenosine kinase (ADK) gene using HepaRG (AID 2283471)
In short: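 HepaRG (human liver), 48 h chemical exposure, 8-pt half-log series, top 100 uM, 0.5% DMSO vehicle. Readout: ADK mRNA by qRT-PCR vs housekeeping genes; bidirectional curve fit relative to DMSO baseline.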

[16] = read-out: Alpha-fetoprotein (AFP) gene, AFP (gene 174); experiment: LTEA_HepaRG_AFP: Life Technologies and Expression Analysis (LTEA) Assay for Alpha-fetoprotein (AFP) gene using HepaRG (AID 2283472)
In short: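 Human HepaRG cells plated 48 h, then switched to serum-free induction medium and exposed in duplicate for 48 h to 8-point half-log series from 100 uM in 0.5% DMSO. AFP mRNA by qRT-PCR, normalized to ACTB, GAPDH, POLR2A; bidirectional fit versus DMSO.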

BCL2L11 (gene 10018) = experiment: LTEA_HepaRG_BCL2L11: Life Technologies and Expression Analysis (LTEA) Assay for Bcl-2 (BCL2L11) gene using HepaRG (AID 2283473)
In short: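 Cells were plated, cultured 48 h, switched to serum-free induction medium, then dosed in duplicate for 48 h at eight half-log concentrations up to 100 uM. Lysates underwent RNA isolation and TaqMan qRT-PCR; gain or loss versus DMSO was fitted.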

[17] = read-out: Alkaline Phosphatase, Placental (ALPP) gene, ALPP (gene 250); experiment: LTEA_HepaRG_ALPP: Life Technologies and Expression Analysis (LTEA) Assay for Alkaline Phosphatase, Placental (ALPP) gene using HepaRG (AID 2283468)
In short: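 Expression of ALPP was quantified by qRT-PCR against three housekeeping genes in human HepaRG cultures treated for 48 h with an eight-point concentration series up to 100 uM. Activity in either direction was fitted relative to 0.5% DMSO.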

Measured: AC50

Broad substrate specificity ATP-binding cassette transporter ABCG2 (Homo sapiens), sequence (Q9UNQ0 whole entry, looked up): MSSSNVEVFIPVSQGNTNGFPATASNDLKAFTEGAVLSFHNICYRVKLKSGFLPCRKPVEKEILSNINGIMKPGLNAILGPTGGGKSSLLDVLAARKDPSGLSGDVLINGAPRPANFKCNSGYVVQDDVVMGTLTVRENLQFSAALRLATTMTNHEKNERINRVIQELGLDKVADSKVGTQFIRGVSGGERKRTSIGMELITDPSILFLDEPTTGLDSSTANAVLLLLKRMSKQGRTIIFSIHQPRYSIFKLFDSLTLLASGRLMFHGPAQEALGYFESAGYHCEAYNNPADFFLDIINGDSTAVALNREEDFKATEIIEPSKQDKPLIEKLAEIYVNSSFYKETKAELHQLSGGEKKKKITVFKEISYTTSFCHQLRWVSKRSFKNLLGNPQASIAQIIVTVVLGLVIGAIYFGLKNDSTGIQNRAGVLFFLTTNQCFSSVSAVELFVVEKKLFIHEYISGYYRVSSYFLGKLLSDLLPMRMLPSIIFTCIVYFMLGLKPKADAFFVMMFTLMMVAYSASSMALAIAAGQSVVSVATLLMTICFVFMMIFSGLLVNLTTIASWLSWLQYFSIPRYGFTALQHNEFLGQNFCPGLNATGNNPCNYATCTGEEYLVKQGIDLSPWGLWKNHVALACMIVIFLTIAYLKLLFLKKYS

OCCCl
not listed: [17]
inactive: all other assays above

CC(C)(C)OOC(C)(C)CCC(C)(C)OOC(C)(C)C
not listed: [2]
inactive: all other assays above

C[N+](C)(C)CC1CO1 (configuration not stated)
not listed: [14] | [17]
inactive: all other assays above

c1ccc(C2CO2)cc1 (configuration not stated)
not listed: [14] | [17]
inactive: all other assays above

OCCOCCO
not listed: [17]
inactive: all other assays above

CC(C)COC(=O)c1ccccc1C(=O)OCC(C)C
not listed: [14]
inactive: all other assays above

c1ccc2c(c1)oc1ccccc12
not listed: [17]
inactive: all other assays above

[As]#[In]
not listed: [14] | [17]
inactive: all other assays above

[O-][Cl+]O
not listed: [14] | [17]
inactive: all other assays above

O=C(O)C1C2CCC(O2)C1C(=O)O (configuration not stated)
active: [4] 37.4 µM | [8] 77.9 µM | [10] 14.2 µM | [16] 75.3 µM
not listed: [14] | [17]
inactive: all other assays above

Nc1cc(Cl)cc(C(=O)O)c1Cl
not listed: [14] | [16]
inactive: all other assays above

c1ccc(N=Nc2ccccc2)cc1
not listed: [14] | [17]
inactive: all other assays above

CC(O)CCO (configuration not stated)
not listed: [14] | [17]
inactive: all other assays above

COC(=O)Nc1nc2ccccc2[nH]1
not listed: [14]
inactive: all other assays above

ClC1=C(Cl)[C@]2(Cl)[C@H]3[C@H]([C@@H]4C=C[C@H]3C4)[C@@]1(Cl)C2(Cl)Cl
active: [10] 9.92 µM | [16] 50 µM
not listed: [9] | [14] | [17]
inactive: all other assays above

CCC12COCN1COC2
not listed: [14] | [17]
inactive: all other assays above

Cc1cccc(N)c1N
active: [1] 50 µM | [4] 50 µM | [6] 64 µM | [8] 62.6 µM | [12] 50 µM | [16] 81.5 µM | BCL2L11 (gene 10018) 9.92 µM
not listed: [14] | [17]
inactive: all other assays above

CCCCC(CC)COC(=O)c1ccc(C(=O)OCC(CC)CCCC)c(C(=O)OCC(CC)CCCC)c1 (configuration not stated)
not listed: [14]
inactive: all other assays above

O=C(Oc1ccc(Br)cc1)N1CCN2CCC1CC2
active: [11] 73.5 µM
not listed: [8] | [14] | [17]
inactive: all other assays above

Clc1ccc(C(c2ccc(Cl)cc2)C(Cl)Cl)cc1
active: [5] 31.6 µM | [8] 81.8 µM | [9] 19.3 µM | [16] 14 µM
not listed: [17]
inactive: all other assays above

Oc1ccc2ccc3cccc4ccc1c2c34
active: [10] 11.9 µM
not listed: [14]
inactive: all other assays above

C1=Cc2cccc3cccc1c23
not listed: [8] | [14] | [17]
inactive: all other assays above

O=[N+]([O-])C(Br)(CO)CO
not listed: [14] | [17]
inactive: all other assays above

CCCCCCCCn1sccc1=O
active: [1] 78.9 µM | [7] 73.8 µM | [8] 72.1 µM | [12] 83.8 µM | [16] 79.5 µM
not listed: [14] | [17]
inactive: all other assays above

Clc1ccc(C(c2ccc(Cl)cc2)C(Cl)(Cl)Cl)cc1
active: [5] 50 µM | [9] 4.19 µM | [10] 0.788 µM | [16] 50 µM
not listed: [17]
inactive: all other assays above

Nc1ccc(N=Nc2ccccc2)cc1
inactive: [3] | [13]
active: [1] 20.8 µM | [2] 30.9 µM | [4] 18.4 µM | [5] 15.5 µM | [6] 29 µM | [8] 13.8 µM | [9] 13.2 µM | [10] 13 µM | [11] 13.3 µM | [12] 14 µM | [15] 10.7 µM | [16] 20.5 µM | BCL2L11 (gene 10018) 17.6 µM
